The campaign covered roughly 5,500 compounds. About 2,000 (36%) were called active. Another 18% or so got no clear call; they are omitted. Rule as the data show it: active = normalized growth mostly below about 0.91 (no sharp cut-off); inconclusive = no clear call, values can overlap the other calls; inactive = mostly above about 0.92. The list shows a part of the results.
Assay: chemical genetic growth profiling, strain panel (AID 1159580);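 also: tested at 20 µM; growth read once vehicle control cultures reached saturation at 30 °C; 1 = growth at the plate median or of vehicle wells; lower values mean less growth of the strain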
Conditions: S. cerevisiae deletion strains, growth OD
[1] = locus YAR019C, strain CDC15, stronger effect = lower value
[2] = locus YBL105C, strain PKC1, stronger effect = lower value
[3] = locus YBR135W, strain CKS1, stronger effect = lower value
[4] = locus YBR136W, strain MEC1, stronger effect = lower value
[5] = locus YBR160W, strain CDC28, stronger effect = lower value
[6] = locus YDL017W, strain CDC7, stronger effect = lower value
[7] = locus YDL028C, strain MPS1, stronger effect = lower value
[8] = locus YDL101C, strain DUN1, stronger effect = lower value
[9] = locus YDL108W, strain KIN28, stronger effect = lower value
[10] = locus YDL132W, strain cdc53, stronger effect = lower value
[11] = locus YDL214C, strain PRR2, stronger effect = lower value
[12] = locus YDR052C, strain DBF4, stronger effect = lower value
[13] = locus YDR054C, strain cdc34, stronger effect = lower value
[14] = locus YDR226W, strain ADK1, stronger effect = lower value
[15] = locus YDR477W, strain SNF1, stronger effect = lower value
[16] = locus YER123W, strain YCK3, stronger effect = lower value
[17] = locus YER133W, strain GLC7, stronger effect = lower value
[18] = locus YFL009W, strain cdc4, stronger effect = lower value
[19] = locus YFL029C, strain CAK1, stronger effect = lower value
[20] = locus YFR003C, strain YPI1, stronger effect = lower value
[21] = locus YFR019W, strain FAB1, stronger effect = lower value
[22] = locus YFR028C, strain CDC14, stronger effect = lower value
[23] = locus YGR040W, strain KSS1, stronger effect = lower value
[24] = locus YGR052W, strain FMP48, stronger effect = lower value
[25] = locus YGR092W, strain DBF2, stronger effect = lower value
[26] = locus YHR030C, strain SLT2, stronger effect = lower value
[27] = locus YHR079C, strain IRE1, stronger effect = lower value
[28] = locus YHR082C, strain KSP1, stronger effect = lower value
[29] = locus YHR205W, strain SCH9, stronger effect = lower value
[30] = locus YIL147C, strain SLN1, stronger effect = lower value
[31] = locus YJL095W, strain BCK1, stronger effect = lower value
[32] = locus YJL128C, strain PBS2, stronger effect = lower value
[33] = locus YJL157C, strain FAR1, stronger effect = lower value
[34] = locus YJR016C, strain ILV3, stronger effect = lower value
[35] = locus YJR066W, strain TOR1 (second series), stronger effect = lower value
[36] = locus YJR066W, strain TOR1, stronger effect = lower value
[37] = locus YKL048C, strain ELM1, stronger effect = lower value
[38] = locus YKL067W, strain YNK1, stronger effect = lower value
[39] = locus YKL101W, strain HSL1, stronger effect = lower value
[40] = locus YKL193C, strain SDS22, stronger effect = lower value
[41] = locus YKL203C, strain TOR2, stronger effect = lower value
[42] = locus YLR113W, strain HOG1, stronger effect = lower value
[43] = locus YLR133W, strain CKI1, stronger effect = lower value
[44] = locus YLR403W, strain SFP1, stronger effect = lower value
[45] = locus YML070W, strain DAK1, stronger effect = lower value
[46] = locus YMR001C, strain CDC5, stronger effect = lower value
[47] = locus YMR205C, strain PFK2 (second series), stronger effect = lower value
[48] = locus YMR277W, strain FCP1, stronger effect = lower value
[49] = locus YNL006W, strain LST8, stronger effect = lower value
[50] = locus YNL020C, strain ARK1, stronger effect = lower value
[51] = locus YNL161W, strain CBK1, stronger effect = lower value
[52] = locus YNL183C, strain NPR1, stronger effect = lower value
[53] = locus YNL207W, strain RIO2, stronger effect = lower value
[54] = locus YNL222W, strain SSU72, stronger effect = lower value
[55] = locus YNL307C, strain MCK1 (second series), stronger effect = lower value
[56] = locus YOL078W, strain AVO1, stronger effect = lower value
[57] = locus YOL136C, strain PFK27, stronger effect = lower value
[58] = locus YOR061W, strain CKA2, stronger effect = lower value
[59] = locus YOR119C, strain RIO1, stronger effect = lower value
[60] = locus YOR231W, strain MKK1, stronger effect = lower value
[61] = locus YOR329C, strain SCD5, stronger effect = lower value
[62] = locus YPL031C, strain PHO85, stronger effect = lower value
[63] = locus YPL153C, strain RAD53, stronger effect = lower value
[64] = locus YPL204W, strain HRR25, stronger effect = lower value
[65] = locus YPL209C, strain IPL1, stronger effect = lower value
[66] = locus YPL256C, strain CLN2, stronger effect = lower value
[67] = locus YPR025C, strain CCL1, stronger effect = lower value
[68] = locus YPR106W, strain ISR1, stronger effect = lower value
[69] = locus YPR111W, strain DBF20, stronger effect = lower value
[70] = strain NNK1, stronger effect = lower value
[71] = strain TSCII, stronger effect = lower value

Measured: normalized growth

O=C(/C=C/c1ccc(Cl)cc1)Nc1cccc(Cl)c1
inactive: [1] 0.958 | [2] 0.948 | [3] 0.961 | [4] 0.961 | [5] 0.961 | [6] 0.949 | [7] 0.951 | [8] 0.973 | [9] 0.961 | [10] 0.962 | [11] 0.88 | [12] 0.952 | [13] 0.958 | [14] 0.95 | [15] 0.838 | [16] 0.631 | [17] 0.831 | [18] 0.963 | [19] 0.949 | [20] 0.953 | [21] 0.936 | [22] 0.968 | [23] 0.816 | [24] 0.819 | [25] 0.485 | [27] 0.853 | [28] 0.875 | [29] 0.744 | [30] 0.96 | [31] 0.754 | [32] 0.919 | [33] 0.889 | [34] 0.965 | [35] 0.877 | [36] 0.831 | [37] 0.895 | [38] 0.876 | [39] 0.872 | [40] 0.956 | [41] 0.881 | [43] 0.864 | [44] 0.774 | [45] 0.798 | [46] 0.96 | [47] 0.886 | [48] 0.957 | [49] 0.971 | [50] 0.883 | [51] 0.965 | [52] 0.796 | [53] 0.948 | [54] 0.961 | [55] 0.699 | [56] 0.938 | [57] 0.839 | [58] 0.857 | [59] 0.867 | [60] 0.837 | [61] 0.957 | [62] 0.835 | [63] 0.863 | [64] 0.822 | [65] 0.96 | [66] 0.862 | [67] 0.952 | [68] 0.944 | [69] 0.942 | [70] 0.96 | [71] 0.965
active: [26] 0.846 | [42] 0.816

COC(=S)Nc1cc(Cl)cc(Cl)c1
inactive: [1] 0.938 | [2] 0.94 | [3] 0.935 | [4] 0.94 | [5] 0.935 | [6] 0.938 | [7] 0.939 | [8] 0.949 | [9] 0.943 | [10] 0.95 | [11] 0.702 | [12] 0.935 | [13] 0.959 | [14] 0.921 | [18] 0.912 | [19] 0.919 | [20] 0.941 | [21] 0.828 | [22] 0.966 | [24] 0.698 | [28] 0.633 | [29] 0.659 | [30] 0.929 | [31] 0.584 | [32] 0.935 | [34] 0.925 | [35] 0.653 | [36] 0.604 | [37] 0.816 | [39] 0.762 | [40] 0.919 | [43] 0.742 | [46] 0.935 | [48] 0.932 | [49] 0.936 | [50] 0.727 | [51] 0.934 | [53] 0.927 | [54] 0.933 | [56] 0.923 | [58] 0.719 | [59] 0.746 | [60] 0.585 | [61] 0.929 | [65] 0.935 | [67] 0.936 | [68] 0.927 | [69] 0.96 | [70] 0.936 | [71] 0.913
active: [15] 0.685 | [16] 0.608 | [17] 0.559 | [23] 0.662 | [25] 0.452 | [26] 0.577 | [27] 0.499 | [33] 0.679 | [38] 0.704 | [41] 0.697 | [42] 0.458 | [44] 0.569 | [45] 0.644 | [47] 0.747 | [52] 0.544 | [55] 0.599 | [57] 0.648 | [62] 0.564 | [63] 0.588 | [64] 0.567 | [66] 0.627

C[N+](C)(C)CC#CCOC(=O)Nc1cccc(Cl)c1
inactive: locus YAL040C, strain CLN3, stronger effect = lower value 0.998 | locus YDR363W, strain ESC2, stronger effect = lower value 0.987 | locus YER002W, strain NOP16, stronger effect = lower value 0.99 | locus YJR075W, strain HOC1, stronger effect = lower value 0.952 | locus YMR263W, strain SAP30, stronger effect = lower value 0.953 | locus YMR307W, strain GAS1, stronger effect = lower value 0.985 | locus YNL128W, strain TEP1, stronger effect = lower value 0.966 | locus YNL153C, strain GIM3, stronger effect = lower value 0.998 | locus YNL175C, strain NOP13, stronger effect = lower value 0.984 | locus YNL197C, strain WHI3, stronger effect = lower value 0.973 | locus YNL224C, strain SQS1, stronger effect = lower value 0.993 | locus YOR083W, strain WHI5 (second series), stronger effect = lower value 0.954 | locus YPL241C, strain CIN2, stronger effect = lower value 0.998
